Results published in the supplement of paper PMC10720658.
± gives the standard deviation of the averaged measurements.

tested on: AEK1 (Tb927.3.2440); assay: percent reduction in TR-FRET probe signal relative to DMSO control; higher = stronger displacement of ATP-site probe (binding); conditions: 1 µM; incubation time 1 h

Structure (SMILES)	percent reduction in TR-FRET probe signal [%]
CC(C)CC(NC(=O)C(Cc1ccccc1)NC(=O)C(CCC(N)=O)NC(=O)C(Cc1ccc(O)cc1)NC(=O)C(C)NC(=O)CNC(=O)C(CCCCN)NC(=O)C(Cc1c[nH]c2ccccc12)NC(=O)C(NC(=O)C(Cc1c[nH]c2ccccc12)NC(=O)C(CCCCN)NC(=O)CNC(=O)C(CC(N)=O)NC(=O)C(CCC(=O)O)NC(=O)C(Cc1c[nH]c2ccccc12)NC(=O)C(NC(=O)C(Cc1c[nH]c2ccccc12)NC(=O)C(CO)NC(=O)CNC(=O)C1CCCN1C(=O)C(Cc1c[nH]c2ccccc12)NC(=O)C(CCC(N)=O)NC(=O)C(Cc1ccccc1)NC(=O)CNC(=O)C(N)Cc1c[nH]cn1)C(C)O)C(C)O)C(=O)NC(CCCCN)C(=O)NCC(=O)NCC(=O)NCC(=O)NCC(=O)NC(CO)C(=O)NC(CCCNC(=N)N)C(=O)NC(CCCNC(=N)N)C(=O)NC(CCCNC(=N)N)C(=O)NC(CCCNC(=N)N)C(=O)NC(CCCNC(=N)N)C(=O)NC(CCCNC(=N)N)C(=O)NC(CCCNC(=N)N)C(=O)NC(CCCNC(=N)N)C(=O)NC(CCCNC(=N)N)C(=O)O (configuration not stated)	-15.1 ± 6.2
CN(C)S(=O)(=O)c1ccc2c(c1)/C(=C/c1cc3c([nH]1)CCCC3)C(=O)N2	43.6 ± 21
COc1c(C)c(C(=O)c2ccc(N)c(C(=O)[O][Na])c2)n2ccccc12	6.59 ± 7.5
CS(=O)(=O)O.Cc1ccc(NC(=O)c2ccc(CN3CCN(C)CC3)cc2)cc1Nc1nccc(-c2cccnc2)n1 [Imatinib Mesylate (STI571)]	7.01 ± 21
O=C1NC(=O)/C(=C/c2ccc(-c3ccc(F)cc3O)o2)S1	16 ± 24
O=C(NC[C@H](O)CO)c1ccncc1Nc1ccc(I)cc1F	8.42 ± 5
C[C@@H](NC(=O)c1ncnc(N)c1Cl)c1ncc(C(=O)Nc2cc(C(F)(F)F)c(Cl)cn2)s1	-3.59 ± 11
CC(=O)Nc1nc(C)c(-c2ccc(Cl)c(S(=O)(=O)NCCO)c2)s1	-6.5 ± 15
NCC(=O)Nc1ccc(-n2nc(C(F)(F)F)cc2-c2ccc3c(ccc4ccccc43)c2)cc1	-2.82 ± 7.5
CS(=O)(=O)CCNCc1ccc(-c2ccc3ncnc(Nc4ccc(OCc5cccc(F)c5)c(Cl)c4)c3c2)o1 [Lapatinib]	6.42 ± 9.8
Cn1cnc(N)c2ncnc1-2 [3-Methyladenine (3-MA)]	-2.13 ± 5.3
Cc1nc(N)sc1-c1ccnc(Nc2ccc(N3CCOCC3)cc2)n1	10.3 ± 6.7
C[C@@H]1CN(CC(=O)Nc2ccc3c(c2)Cc2cccc(-c4cc(=O)cc(N5CCOCC5)o4)c2S3)C[C@H](C)O1	-2.9 ± 6.6
COc1cc(CCc2cc(NC(=O)c3ccc(N4C[C@@H](C)N[C@@H](C)C4)cc3)n[nH]2)cc(OC)c1	2.07 ± 10
O=C1NC(=O)C(c2ccccc2[N+](=O)[O-])=C1Nc1ccc(O)c(Cl)c1	-2.58 ± 9.4
Cc1cc(F)c(Nc2ncnc3cc(OCc4ccccc4)ccc23)cc1O.Cl	29.8 ± 17
O=c1c(-c2ccc(O)cc2)coc2cc(O)cc(O)c12 [Genistein]	23.3 ± 20
CCC(=O)Nc1cccc(Oc2nc(Nc3ccc(N4CCN(C)CC4)cc3OC)ncc2Cl)c1	-15.7 ± 6.4
CC(C)c1cnn2c(NCc3ccccc3)cc(NCCCCCCN)nc12.Cl	-3.89 ± 4.8

Structure (SMILES)	percent reduction in TR-FRET probe signal [%]
CNC(=O)c1cccc(-c2ccc3c(N4CCOC[C@@H]4C)nc(N4CCOC[C@@H]4C)nc3n2)c1 [Vistusertib (AZD2014)]	9.57 ± 9.3
COc1cc2c(c(OC)c1OC)-c1c(cc3c(c1OC)OCO3)C[C@@H](C)[C@@H](C)C2 [Schisandrin B (Sch B)]	13.6 ± 28
COc1cc(Nc2ncc(F)c(Nc3ccc4c(n3)NC(=O)C(C)(C)O4)n2)cc(OC)c1OC [R406 (free base)]	87.4 ± 6
C[C@@H]1COCCN1c1cc(C2(S(C)(=O)=O)CC2)nc(-c2cccc3[nH]ccc23)n1	0.253 ± 7.1
Cc1ccc(NC(=O)c2cccc(N(C)C)c2)cc1NC(=O)c1ccc(O)cc1	-8.68 ± 4
C#Cc1cccc(Nc2ncnc3cc(OCCOC)c(OCCO)cc23)c1.Cl	-0.453 ± 12
COc1cc2ncnc(Oc3cccc(NC(=O)Nc4cc(C(C)(C)C(F)(F)F)on4)c3)c2cc1OC	1.1 ± 13
Cc1cc(Nc2cc(N3CCN(C)CC3)nc(Sc3ccc(NC(=O)C4CC4)cc3)n2)n[nH]1 [VX-680 (Tozasertib, MK-0457)]	10.3 ± 20
CCC[C@H](NC(=O)/C(C#N)=C/c1cccc(Br)n1)c1ccccc1 [Degrasyn (WP1130)]	2.37 ± 17
N#Cc1ccc2[nH]c(O)c(-c3ccc(CN4CCOCC4)cn3)c2c1	-12.4 ± 8.1
COc1ncc(-c2cc(-c3ncc(CN4C[C@@H](C)O[C@@H](C)C4)o3)c3cn[nH]c3c2)cc1NS(C)(=O)=O	-2.16 ± 6.2
Cc1cc(Nc2cc(N3CCN(C)CC3)nc(/C=C/c3ccccc3)n2)n[nH]1	20.9 ± 12
O=C1N=C(NCc2cccs2)S/C1=C\c1ccc2ncccc2c1	8.12 ± 4.7
CNc1nc(-c2ccc3c(N)n[nH]c3c2)cc(N2C[C@@H](C(=O)NC3CCCCC3)CC[C@H]2C)n1	14.7 ± 20
C#Cc1cccc(Nc2ncnc3cc4c(cc23)OCCOCCOCCO4)c1 [Icotinib]	-5.67 ± 19
CC(C)CCN1c2nc(Nc3cc(F)c(O)c(F)c3)ncc2N(C)C(=O)C1C (configuration not stated)	-13.7 ± 9.2
Cl.Cl.Clc1ccc(Nc2nnc(Cc3ccncc3)c3ccccc23)cc1 [Vatalanib (PTK787) 2HCl]	4.61 ± 8.7
Cc1n[nH]c2ccc(-c3cncc(OC[C@@H](N)Cc4ccccc4)c3)cc12	14.1 ± 24
